Experimental data published in PubChem BioAssay AID1851 (National Center for Advancing Translational Sciences (NCATS), 2009).
Several values for one entry are separate records, joined by “and”; a condition that tells them apart may be missing. Equal values may be shown once. In all, about 16,000 compounds went through this assay and about 5,800 (36%) were called active. About 23% were inconclusive and are not listed. Calls come from the whole dose curve; as a rule, active = well fitted curve in the direction sought with a large enough effect; inconclusive = small, poorly fitted or top-dose-only effect, or effect the other way; inactive = no such curve, though single readings can be large or run the other way. The list shows a part of the results.

Target: Cytochrome P450 2C19 (Homo sapiens) (UniProt P33261)
Test: Cytochrome panel assay with activity outcomes
Conditions: recombinant CYP, pro-luciferin dealkylation, luminescence, p450-cyp2c19; series mostly up to 57.1 µM
% is set by controls: 0 for no effect and ±100 for the full control effect.

Sequence of Cytochrome P450 2C19 (Homo sapiens) (P33261 whole entry, looked up): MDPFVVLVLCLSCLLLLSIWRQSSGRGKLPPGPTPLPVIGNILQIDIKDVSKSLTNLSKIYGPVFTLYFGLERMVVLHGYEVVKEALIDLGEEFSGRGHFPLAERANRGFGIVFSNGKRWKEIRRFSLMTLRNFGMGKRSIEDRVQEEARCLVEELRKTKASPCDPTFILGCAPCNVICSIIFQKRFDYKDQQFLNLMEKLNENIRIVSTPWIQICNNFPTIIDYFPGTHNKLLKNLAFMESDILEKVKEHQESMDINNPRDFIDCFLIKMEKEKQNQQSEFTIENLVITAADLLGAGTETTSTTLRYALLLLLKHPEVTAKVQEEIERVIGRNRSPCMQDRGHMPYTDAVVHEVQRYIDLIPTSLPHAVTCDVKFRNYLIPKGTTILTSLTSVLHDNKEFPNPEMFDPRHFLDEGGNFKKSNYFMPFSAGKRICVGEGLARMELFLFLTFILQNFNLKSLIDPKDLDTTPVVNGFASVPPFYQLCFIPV

SMILES | AC50 | activity, negative = inhibition
O=c1[nH]c2[nH]c(=S)[nH]c(=S)c2[nH]1 | 0.631 µM (active) | 
CO[C@@H]1COC(=O)[C@@H](C)NC(=O)C/C=C\[C@@H](C)[C@H](NS(=O)(=O)c2ccc(C)cc2)COC(=O)[C@H](C)NC(=O)C/C=C\[C@H]1C |  | 1.72% [at 11.4 µM] (inactive)
O=C(Nc1cccc(C(F)(F)F)c1)c1ccc(Cn2cc(Br)cn2)o1 | 2.24 µM (active) | 
CNc1oc(-c2ccc(Cl)cc2)nc1C#N | 11.2 µM (active) | 
COC(=O)[C@@]1(Cc2ccc(OC)cc2)[C@H]2c3cc(C(=O)N(C)C)[nH]c3C[C@H]2CN1C(=O)c1ccccc1 | 5.01 µM (active) | 
COc1ccccc1CNc1nc(-c2cccc(C#N)c2)nc2ccccc12 | 3.98 µM (active) | 
OC[C@@H](O)CNc1ncnc2ccccc12 |  | 1.02% [at 11.4 µM] (inactive)
CS(=O)(=O)Nc1cccc(-c2nc(Nc3ccccc3)c3ccccc3n2)c1 | 10 µM (active) | 
CC(=O)C=NCC(=O)O |  | -14.5% [at 11.4 µM] (inactive)
COc1ccc(OC)c2[nH]c(=O)c(CCNC(=O)c3ccc(S(=O)(=O)N4CCCC4)cc3)cc12 | 11.2 µM (active) | 
COc1ccc(N2C(=O)CSC2c2cccc(F)c2)c(OC)c1 (stereo not given) | 11.2 µM (active) | 
N#CCCn1c(=O)c(-c2cc(F)cc(F)c2)nc2cnc(N3CCOCC3)nc21 | inactive | 
CSc1nc(C)c(CCOC(=O)c2ccccc2)c(=O)[nH]1 | 15.8 µM (active) | 
Cn1c(=O)c2c(nc(N3CCN(c4ccccn4)CC3)n2Cc2ccc(Cl)cc2Cl)n(C)c1=O | 6.31 µM (active) | 
Fc1ccc([C@H]2CCNC[C@H]2COc2ccc3c(c2)OCO3)cc1 | inactive | 
O=C(OCn1ncc(Cl)c(Cl)c1=O)c1cccc(C(F)(F)F)c1 | 2.24 µM (active) | 
CC(=O)C1C(c2ccccc2OC(F)F)NC(=O)NC1(O)C(F)(F)F (stereo not given) | inactive | 
O=C(O)[C@@H]1CCCN1 |  | 19.4% [at 11.4 µM] (inactive)
CC1CCCN(CCCNC(=O)C2CC(=O)N(c3ccc(F)c(Cl)c3)C2)C1 (stereo not given) | 31.6 µM (active) | 
CC(C)CN1CC[C@@]2(CCCN(C(=O)c3csnn3)C2)C1 | inactive | 
CCOC(=O)c1cc(-c2ccccc2)sc1NC(=O)c1ccc(OC)cc1 | 7.94 µM (active) | 
NCCNc1ncnc2ccc(Cl)cc12 |  | -2.27% [at 11.4 µM] (inactive)

SMILES | AC50 | activity, negative = inhibition
NCCCCCCNS(=O)(=O)c1cccc2c(Cl)cccc12 | 200 nM (active) and 10 nM (active) | 
COc1ccccc1-c1nc(N2CCOCC2)c2ccccc2n1 | inactive | 
CCCNC(=O)CSc1nc(-c2cccs2)cc(C(F)(F)F)n1 | 0.562 µM (active) | 
CCC(C)(C)N=C(NC#N)Nc1cccnc1 | inactive | 
CC(C)NC(=O)N1CC[C@@]2(CCCN(C(=O)c3cc(C(F)(F)F)cc(C(F)(F)F)c3)C2)C1 | inactive | 
CN(C/C=C\c1ccccc1)Cc1cccc2ccccc12 | 0.501 µM (active) | 
O=[N+]([O-])c1ccc(-c2cnc(SCc3ccccc3Cl)[nH]2)cc1 | 2.24 µM (active) | 
CN1CCC(N(C)C(=O)CCc2nc3ccccc3c(=O)[nH]2)CC1 | inactive | 
Cc1c(N2C(=O)/C(=C3/C(=O)N(C)c4ccccc43)SC2=S)c(=O)n(-c2ccccc2)n1C | 2.82 µM (active) | 
CC(C)=NO[C@@H](C)c1cn([C@H](CO)Cc2ccccc2)nn1 |  | -12.3% [at 11.4 µM] (inactive) and -23.6% [at 11.4 µM] (inactive)
CSc1nc(Cl)cc(N(CCO)CCO)n1 | inactive | 
O=C(O)[C@@H]1[C@@H]2C[C@H]3c4[nH]c5ccccc5c4CCN3C[C@@H]2CC[C@@H]1O |  | -4.36% [at 25.6 µM] (inactive)
CCC(CC)c1nnc(NC(=O)c2cccc(S(=O)(=O)N3CCc4ccccc43)c2)s1 | 7.94 µM (active) | 
Cn1cccc1C(=O)N1CCC2(CC1)CCN(c1ccncc1)CC2 | inactive | 
O=C(NC[C@@H](O)CO)c1c(I)c(C(=O)NC[C@@H](O)CO)c(I)c(N(CCO)C(=O)CO)c1I | inactive | 
CCOC(=O)C(=Cc1ccc(-c2ccsc2C(=O)OC)o1)C(=O)OCC | 2.82 µM (active) | 
CC(=O)OC[C@@H]1O[C@H](C/C=N\O[C@@H](C)c2cn([C@H](CO)Cc3ccccc3)nn2)C=C[C@@H]1OC(C)=O |  | 25.9% [at 11.4 µM] (inactive) and 17.9% [at 11.4 µM] (inactive)
O=S(=O)(NCCCCCCc1ccccc1)c1cccc2c(Cl)cccc12 | 1 µM (active) | 
O=C(NC(=S)Nc1nc(-c2ccc(Br)cc2)cs1)c1cccnc1 | 10 µM (active) | 
Cc1ccc(NC(=S)NC2CCCC2)cc1 | 3.55 µM (active) | 
O=C1CCCC=C1[C@@H](O)COCc1ccccc1 |  | -32.2% [at 11.4 µM] (inactive)
CCOc1ccc2c(c1)nc(SCC(=O)c1ccc(Br)s1)n2C | 0.708 µM (active) | 

SMILES | AC50 | activity, negative = inhibition
Cc1ccc(N(Cc2ccccc2)Cc2ccccc2)cc1 | 2 µM (active) | 
CCCCCCOC(=O)C(C#N)c1nc2ccccc2nc1N1CCN(CC)CC1 (stereo not given) | 8.91 µM (active) | 
O=C(CCNC(=O)Cn1cnc2ccccc2c1=O)NCC1COc2ccccc2O1 (stereo not given) | 28.2 µM (active) | 
FC(F)(F)c1ccccc1-c1nc(N2CCOCC2)c2ccccc2n1 | 15.8 µM (active) | 
CCOC(=O)C1=C(N)n2c(s/c(=C/c3ccccc3)c2=O)=C(C(=O)OCC)C1c1ccccc1 (stereo not given) | inactive | 
CN1CCN(c2nc(-c3ccoc3)nc3ccccc23)CC1 | inactive | 
N=C(N)SCCc1ccc(OCc2ccc([N+](=O)[O-])cc2)cc1 | inactive | 
O=c1ccc2cc(O)c(O)cc2o1 | inactive | 
O=C1CCC(c2ccccc2)(c2ccccc2)CC1 |  | 13.2% [at 11.4 µM] (inactive)
N[C@H](C(=O)O)c1ccc(C(=O)O)cc1 | inactive | 
COc1ccc2c3c(ccc2c1)N[C@H](C(=O)O)CC3 |  | 3.64% [at 11.4 µM] (inactive)
CC[N+](C)(CC)CCOC(=O)C1c2ccccc2Oc2ccccc21 | inactive | 
CCN(CC)CCOc1ccc2nc(N(C)C)sc2c1 | inactive | 
CCC[C@H]1C[C@H](C(=O)N[C@H]([C@@H]2O[C@H](SC)[C@@H](O)[C@H](O)[C@@H]2O)[C@H](C)O)N(C)C1 | inactive | 
Clc1ccccc1-c1cc(NCc2cccnc2)ncn1 | inactive | 
O=C(Nc1nnc(-c2ccc(Cl)cc2)o1)Nc1ccccc1Cl | inactive | 
CCOc1cc(/C=C2/C(=N)N3C=CSC3=NC2=O)ccc1OCCCOc1ccccc1C | 1 µM (active) | 
CCOC(=O)c1ccc(N)cc1 | inactive | 
O=c1c(CCc2ccccc2)nc2cncnc2n1-c1ccccc1 | 10 µM (active) | 
Cn1cc(/C=N/n2cnc3scc(-c4ccccc4)c3c2=O)c2ccccc21 | 8.91 µM (active) | 
O=C(c1cc(C(F)(F)F)cc(C(F)(F)F)c1)N1CCC[C@@]2(CCN(c3ccccc3)C2)C1 | inactive | 
Cc1noc(C)c1-c1cncnc1NCc1ccccc1 | inactive | 

SMILES | AC50 | activity, negative = inhibition
Cc1ccc(OCCCN2C(=O)C(=O)c3cccc(C)c32)cc1 | 3.98 µM (active) | 
O=C1NC(=O)[C@@](Cc2ccccc2)(c2cccnc2)N1 |  | 27.6% [at 11.4 µM] (inactive)
COC(=O)[C@@]1(Cc2ccccc2)[C@H]2c3cc(C(=O)N4CCCC4)n(Cc4ccc(C)o4)c3C[C@H]2CN1C(=O)c1ccccc1 | 2.51 µM (active) | 
Cc1cccc(N(C)C(=S)Oc2ccc3ccccc3c2)c1 | 0.1 µM (active) | 
CN(CC[C@@H](Oc1ccc(-c2ccccc2)cc1)c1ccc(F)cc1)CC(=O)O | 6.31 µM (active) | 
CN(C(=S)Nc1ccccc1F)C1(c2ccccc2Cl)CCCCC1=O (stereo not given) | 1.26 µM (active) | 
Clc1ccccc1-c1nc(-c2ccncc2)no1 | 0.0631 µM (active) | 
C#CCCCO/N=C1/C[C@@H](O)[C@@H](O)[C@@H]2[C@@H]3C(=O)N(C4CCCCC4)C(=O)[C@H]3CC[C@H]12 |  | 4.77% [at 11.4 µM] (inactive)
Cc1cc(Cl)ccc1OCC(=O)Nc1nc(N)nc(N)n1 |  | 8.03% [at 11.4 µM] (inactive)
CCOC(=O)Nc1ccc2c(c1)N(C(=O)CCN1CCOCC1)c1ccccc1S2 | inactive | 
COc1ccc(NC(=O)N2CC[C@@]3(CCCN(C(=O)c4cccc(F)c4)C3)C2)cc1 | inactive | 
COc1ccc(O[C@H]2C=C[C@@H](c3ccccc3)O[C@H]2COC(=O)CC/C(C)=N\O[C@@H](C)c2cn([C@H]3COC[C@H]3O)nn2)cc1 | 2.51 µM (active) | 
COc1cc(OC)c2c(c1Cl)O[C@@]1(C2=O)[C@H](C)CC(=O)C[C@@H]1OC | inactive | 
Cc1sc(NC(=O)C2CCCCC2C(=O)O)c(C(N)=O)c1C (stereo not given) | inactive | 
Cn1cccc1/C=N/NC(=O)c1sc2ccccc2c1Cl | 7.94 µM (active) | 
O=C(C[N+]1(c2ccccc2)CCOCC1)c1ccccc1 |  | -17.3% [at 11.4 µM] (inactive)
N=C(N)C(N=Nc1ccccc1)C(=N)N (stereo not given) |  | -2.71% [at 11.4 µM] (inactive)
Cc1nc2cnc(N(C)C)nc2n(CCC#N)c1=O | inactive | 
COc1ccccc1NC(=O)Nc1nc(-c2cccnc2)nc2ccccc12 | inactive | 
